Records with an inconclusive call do not appear. Values without a mark were called inactive. Calls of active or inactive are those of the source. Calls come from the whole dose curve; as a rule, active = well fitted cell-killing curve with a large enough effect; inconclusive = small, poorly fitted or top-dose-only effect; inactive = flat fitted curve, though single readings scatter.
Assay: Compound cytotoxicity measured by an ATP content assay as a counter-screen for lead compounds in human iPSC derived neural progenitor cells (hNPCs)
Details: human iPSC-derived NPC viability, ATP luminescence; series mostly up to 46.1 µM; activity, negative = cytotoxicity: at the top concentration
Description: National Center for Advancing Translational Sciences [NCATS] Johns Hopkins University School of Medicine Florida State University Assay Overview: Many compounds can cause cytotoxicity at high compound concentrations. […] The compound cytotoxicity may also cause side effects or toxicity in human. Thus, the compound cytotoxicity needs to be measured in each cell type and each compound incubation time - same as these in the compound screening assay. The compound cytotoxicity can be measured by cell viability assays such as the ATP content assay. We use an ATP content assay kit for cell viability measurement. It measures ATP content (level) in human iPSC derived neural progenitor cells (hNPCs) using a luminescence readout that is proportional to viable cell numbers. Decrease in the luminescence signal after the compound treatment indicates reduced cell viability and cell death caused by compound treatment.
Assay Protocol Summary: The medium for hNPCs consists of DMEM/F12, N2 supplement (ThermoFisher, Cat.# 17502048), NEAA (ThermoFisher, Cat. # 11140050), 2 ug/ml heparin, 2 uM cyclopamine, and B27 (ThermoFisher, Cat. # 17504044). The ATP content assay kit (PerkinElmer, Cat.# 6016731) was used to determine cell viability. The reagent was reconstituted and prepared as described by the manufacturer. Cells were seeded in 384- or 1536-well assay plates and cultured at 37 C with 5% CO2 for 16 to 20 hours. The typical cell seeding density in the 1536-well plate assay is 350 cells/well in 3 ul medium for hNPCs in the tissue cultured treated/PDL coated plates. Compounds were added to cells and incubated for a specific time such as 6, 24, or 72 hours before addition of the reagent mixture of the ATP content assay kit at 1:1 ratio. After incubation at room temperature for 10 minutes, the luminescence intensity in assay plates was measured using a ViewLux plate reader (PerkinElmer). […] The percentage inhibitions of the decreased cell viability by small molecules were then calculated that indicate compound cytotoxicity.

| SMILES | activity, negative = cytotoxicity | Potency |
| --- | --- | --- |
| O=c1oc2cc(O)ccc2s1 | -10.4% |  |
| CC[C@]1(O)C[C@H]2CN(CCc3c([nH]c4ccccc34)[C@@](C(=O)OC)(c3cc4c(cc3OC)N(C=O)[C@H]3[C@@](O)(C(=O)OC)[C@H](OC(C)=O)[C@]5(CC)C=CCN6CC[C@]43[C@@H]65)C2)C1 | 0.247% |  |
| Cc1c(N)c(=O)n(-c2ccccc2)n1C | -10.4% |  |
| CN1CCN(c2cc3c(nn2)Oc2ccccc2N3C)CC1 | 1.81% [at 23.8 µM] |  |
| O=C(/C=C/c1ccccc1)NCCO | 3.85% |  |
| CCCCCCCC/C=C/C(=O)O | -7.84% |  |
| CC(O)=C(C#N)C(=O)Nc1ccc(C(F)(F)F)cc1 |  | 13.8 µM (active) |
| CC(=O)Oc1cccc2c1C(=O)c1c(OC(C)=O)cc(C(=O)O)cc1C2=O | -0.702% |  |
| C[C@@H](N)c1ccc(C(=O)Nc2ccnc3[nH]ccc23)cc1 | 7.73% |  |
| COc1ccc(-c2cc(=O)c3c(O)cc(O)cc3o2)cc1O | -5.38% |  |
| Cc1[nH]c(C=C2C(=O)Nc3ccccc32)c(C)c1CCC(=O)O | 5.02% |  |
| O=C(Nc1ccc(C(=O)O)c(O)c1)c1ccccc1 | -7.98% |  |
| O=C(O)c1ccccc1NCCc1ccccc1 | 7.25% |  |
| Cc1cc(O)c2c(c1)C(=O)c1cc(O)cc(O)c1C2=O | -12.6% |  |
| OCc1ccc(-c2ccc(-c3ccc(CO)s3)o2)s1 |  | 10.9 µM (active) |
| C[C@H](NC(=O)C(=O)Nc1ccccc1C(C)(C)C)C(=O)N[C@@H](CC(=O)O)C(=O)COc1c(F)c(F)cc(F)c1F | -0.979% |  |
| O=C(O)[C@@H](c1ccc(OCc2ccc3ccccc3n2)cc1)C1CCCC1 | 1.28% |  |
| C[C@@H]1CCN(C(=O)CC#N)C[C@H]1N(C)c1ncnc2[nH]ccc12 | -3.45% |  |
| CN1CC(=O)N/C1=N/C(=O)Nc1cccc(Cl)c1 | -7.62% |  |
| Cc1csc(NC(=O)c2sc3nc4c(c(C(F)(F)F)c3c2N)CCC4)n1 |  | 1.95 µM (active) |

| SMILES | activity, negative = cytotoxicity | Potency |
| --- | --- | --- |
| CC=CC[C@@H](C)C(=O)[C@H]1C(=O)N[C@@H](C(C)C)C(=O)N(C)CC(=O)N(C)[C@@H](CC(C)C)C(=O)N[C@@H](C(C)C)C(=O)N(C)[C@@H](CC(C)C)C(=O)N[C@@H](C)C(=O)N[C@H](C)C(=O)N(C)[C@@H](CC(C)C)C(=O)N(C)[C@@H](CC(C)C)C(=O)N(C)[C@@H](C(C)C)C(=O)N1C | -13.2% |  |
| O=C(O)[C@H](CC(=O)N1C[C@@H]2CCCC[C@H]2C1)Cc1ccccc1 | 9.38% |  |
| O=C(Nc1ccc([N+](=O)[O-])cc1Cl)c1cc(Cl)ccc1O |  | 8.69 µM (active) |
| c1ccc(CCNc2nc(-c3ccccc3)cs2)cc1 | -5.35% |  |
| C=CCCCCCCCCC(=O)O | 2.42% |  |
| CC(=Cc1ccccc1)C=C1SC(=S)N(CC(=O)O)C1=O | -12.6% |  |
| Oc1cc(O)cc(/C=C/c2ccc(O)c(O)c2)c1 |  | 7.74 µM (active) |
| O=c1cc(-c2ccccc2)oc2cc(O)cc(O)c12 | -13.1% |  |
| O=C(c1ccccc1)c1ccc2n1CCC2C(=O)O (stereo not given) | 6.4% |  |
| CC(C(=O)O)c1ccc2c(c1)[nH]c1ccc(Cl)cc12 (stereo not given) | 16% |  |
| COc1cc2nc(N3CCN(C(=O)C4CCCO4)CC3)nc(N)c2cc1OC (stereo not given) | 0.309% |  |
| N#CC1(c2ccc(NC(=O)c3cccnc3NCc3ccncc3)cc2)CCCC1 | -21.9% |  |
| [O-][n+]1ccccc1SSc1cccc[n+]1[O-] |  | 0.112 µM (active) |
| CC(C)(C)COc1ccc(-n2cc(C(=O)O)cn2)cc1C#N | -9.53% [at 88.3 µM] |  |
| O=c1[nH]nc(Sc2ncc([N+](=O)[O-])s2)n1-c1ccc2c(c1)OCCO2 |  | 1.73 µM (active) |
| Nc1ncnc2c1ncn2[C@@H]1O[C@@H](CO)[C@H](O)[C@H]1O | -7.22% [at 23.8 µM] |  |
| Nc1nc2ccc([N+](=O)[O-])cc2s1 | 1.04% [at 88.3 µM] |  |
| CNC(=O)c1ccccc1Sc1ccc2c(/C=C/c3ccccn3)n[nH]c2c1 |  | 7.74 µM (active) |
| O=C(O)c1cccc(-c2noc(-c3ccccc3F)n2)c1 |  | 5.48 µM (active) |
| Cc1ccc(C(=O)c2ccc(CC(=O)O)n2C)cc1 | -10.8% |  |
